Screening data from PubChem.
Hits are enriched below; roughly 7.3% of the tested compounds scored in any of these assays.
NPC1 prom act: activates the NPC1 promoter. Huh7 NPC1 promoter luciferase reporter, 24 h. Potency, µM (series often up to 9.22 µM), for inactives: at the top dose activation, most hits filed as activators. hit rate 2.4% among 320,000. AID 485313; also: % of control where 0% means no effect; nearly all actives have a fitted effect of over 60% in size
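In 1536-well qHTS, Huh7 cells harboring an NPC1 promoter–luciferase construct received compound for 24 h; activation was quantified by luminescence following luciferase reagent addition.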
Luc counter: blocks Kinase-Glo luciferase, a counter-screen artifact. Q27757. Kinase-Glo luciferase, ATP luminescence, 8 min. Potency, µM (doses to about 38.3 µM), without a hit: at the highest dose activity change, negative = inhibition, hits mostly inhibitors. hit rate 0.28% among 200,000. AID 1379; also: % is scaled to controls: 0 for no effect and ±100 for the full control effect; nearly all actives have a fitted effect of over 60% in size
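Luminescence was the read-out, taken after 8-minute incubation at ambient temperature. Luciferase turned over luciferin with 10 uM ATP in imidazole pH 7.2 buffer containing KCl, MgCl2, Tween 20 and BSA.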
SMN2 splice up: increases expression of the SMN2 splice variant. HEK293 SMN2-luciferase splicing reporter, luminescence, 30-36 h. Potency, µM (doses to about 46.1 µM), for inactives: at the top dose activity change, positive = activation, usual class: activators. hit rate 2.8% among 210,000. AID 1458; also: % of control where 0% means no effect; nearly all actives have a fitted effect of over 55% in size
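qHTS luciferase splicing reporter: luminescence rises when SMN2 exon 7 is included in transfected HEK293 cells. Compound exposure lasted 30-36 h at 37C, with 4.5 mM final sodium butyrate as control, followed by a ONE-Glo read.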
FLuc counter: firefly luciferase modulation, counter-screen for miR-21 project | purified FLuc, Km substrates, luminescence inhibition | AID 588342 | Potency, µM (highest dose often 57.5 µM), for inactives: at the top dose activity change, negative = inhibition, hits mostly inhibitors | hit rate 6.9% among 360,000;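 also: plate controls were vehicle for no effect and reference inhibitor for full effect; nearly all actives have a fitted effect of over 55% in size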
Target sequence (P08659 whole entry, looked up): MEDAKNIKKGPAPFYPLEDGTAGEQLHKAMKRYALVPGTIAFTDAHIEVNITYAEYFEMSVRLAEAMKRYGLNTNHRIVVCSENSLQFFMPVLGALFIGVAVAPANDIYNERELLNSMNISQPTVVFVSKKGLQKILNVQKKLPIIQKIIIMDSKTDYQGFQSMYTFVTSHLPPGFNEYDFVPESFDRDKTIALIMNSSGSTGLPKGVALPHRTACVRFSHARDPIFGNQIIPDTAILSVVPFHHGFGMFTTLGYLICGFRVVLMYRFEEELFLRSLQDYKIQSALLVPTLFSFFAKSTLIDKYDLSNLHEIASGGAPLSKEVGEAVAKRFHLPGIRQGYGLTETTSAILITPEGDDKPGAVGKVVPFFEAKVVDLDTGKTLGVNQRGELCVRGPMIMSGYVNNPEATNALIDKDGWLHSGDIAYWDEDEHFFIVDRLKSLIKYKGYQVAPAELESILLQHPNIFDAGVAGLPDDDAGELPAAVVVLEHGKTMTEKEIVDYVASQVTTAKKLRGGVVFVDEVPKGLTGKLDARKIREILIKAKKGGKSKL
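Purified P. pyralis luciferase, 10 nM final, with Km-level 10 uM D-luciferin and 10 uM ATP in 50 mM Tris acetate pH 7.5, 10 mM Mg acetate, 0.01% Tween-20, 0.05% BSA; 6-point qHTS titration about 60 µM downward; luminescence read.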
ELG1 genotox: genotoxicity induction in ELG1-luciferase HEK293T cells. HEK293T ELG1-luciferase reporter, luminescence, 16 h. Potency, µM (highest dose often 46 µM), for inactives: top-dose activity change, positive = activation, most hits filed as activators. hit rate 1.3% among 330,000. AID 504466; also: % of control where 0% means no effect; nearly all actives have a fitted effect of over 60% in size
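DMSO vehicle served as control against compound-treated ELG1-luciferase HEK293T cells; exposure lasted 16 hr at 37 °C and 5% CO2, followed by ONE-Glo luminescence detection after 30 min.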
Rab9 prom act: activates the Rab9 promoter | Huh7 Rab9 promoter-luciferase reporter, luminescence, 24 h | Potency, µM (top dose mostly 9.22 µM), inactives show top-dose activation, negative = inhibition, hits mostly activators | hit rate 2.8% among 320,000; also: % of control where 0% means no effect; nearly all actives have a fitted effect of over 60% in size
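Huh7 reporter line, Rab9 promoter upstream of luciferase. Compound exposure 24 h at 37 °C in reduced-serum medium with 10% FBS. Read-out: luminescence.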
The depositor's hits bear a star; u = inconclusive; x = no result shown; [ ] = remark or other dose. Calls follow the shape of the dose curve; as a rule, active = well fitted curve in the direction sought with a large enough effect; inconclusive = small, poorly fitted or top-dose-only effect, or another doubt; inactive = no such curve, though single readings can be large; an effect the other way counts as inactive or inconclusive. Potency is read from the fitted curve at half-maximal effect.

SMILES	NPC1 prom act	Luc counter	SMN2 splice up	FLuc counter	ELG1 genotox	Rab9 prom act
Cc1ccc(C(=O)N/N=C/c2cn(Cc3ccccc3)c3ccccc23)cn1	9%	x	x	12µM*	-1%	1%
CCOc1ccc(NC(=O)c2ccc3[nH]c(C)c(C)c3c2)cc1	x	x	x	13µM*	x	x
O=C(N/N=C/C=C/c1ccccc1)c1ccccc1Br	4%	-4%	22%	u	-3%	-2%
CCn1cc(Br)c(C(=O)Nc2cccc(SC)c2)n1	25%	3%	35µM*	24µM*	u	u
CNC[C@H](O)c1ccc(OC(=O)C(C)(C)C)c(OC(=O)C(C)(C)C)c1	x	-4%[17.1 µM]	21%[20.6 µM]	x	x	x
O=C(Nc1cccc(Cl)c1)c1ccc2nc(Cc3ccccc3)oc2c1	x	x	x	-12%	x	x
COc1cc(OC)cc(C(=O)Nc2ccc(-c3nc4ccccc4s3)c(C)c2)c1	x	x	x	-8%	x	x
C/C(=N\Nc1ccccn1)c1ccc(C#N)cc1	1%	2%	-5%	u	1%	4%
CCN(CC)S(=O)(=O)c1ccc2c(c1)N(CC(=O)NCCc1ccc(OC)c(OC)c1)C(=O)CO2	x	x	x	0%	x	x
COc1ccc(-n2nc(C(=O)NCC(=O)NC(C)C)c3ccccc3c2=O)cc1Cl	-2%	x	x	-3%	-6%	3%
N/C(=N\OC(=O)/C=C/c1ccccc1Cl)c1ccncc1	1.3µM*	1%	1.4µM*	0.85µM*	6%	0.71µM*
O=C(c1cc(-c2cccnc2)nc2ccccc12)N1CCCc2ccccc21	-4%	1%	-7%	-19%	-5%	1%
Cc1ccc(Sc2nnc(-c3ccccc3)cc2C#N)cc1	-3%	-3%	-14%	9%	-2%	-2%
C=C1C=C(C(F)F)n2ncc(C(=O)Nc3ccccc3OCC)c2N1	x	x	x	0%	x	x
Cc1c(NC(=O)COC(=O)c2cc(-c3ccc(-c4ccccc4)cc3)nc3ccccc23)c(=O)n(-c2ccccc2)n1C	0.63µM*	1%	0.63µM*	0.85µM*	u	2.5µM*
CCc1noc(-c2ccc(N(C)Cc3ccc(OC)cc3)c([N+](=O)[O-])c2)n1	x	x	x	-14%	x	x
O=C(NNC(=O)c1ccc(F)cc1F)c1ccc2c(c1)OCO2	24%	-4%	u	u	u	3.2µM*
Cc1cc(/C=C2/NC(=O)N(c3ccccc3)C2=O)c(C)n1C(C)C	3.2µM*	-1%	10µM*	4.8µM*	u	1.6µM*
Cc1ccc(Cl)cc1N1CCN(C(=O)c2cc3c(-c4ccccc4F)nn(C)c3s2)CC1	x	x	-2%	0%	x	x
CCn1c(CSc2nc3ccccc3s2)nc2ccccc21	1%	0%	-34%	24µM*	3%	1%
COc1cccc2c1[C@H](CO)N1[C@H](C#N)[C@@H]3C[C@H](C(=O)O)[C@@H]([C@@H]1C2)N3C	x	-2%[7.66 µM]	-66%[9.22 µM]	x	x	x
Cc1cccnc1NC(=O)c1ccc2c(c1)OCCO2	1%	x	x	13µM*	16µM*	u
COC(=O)[C@@H]1CCCN1C(=O)CCc1nnc(CCC2CCCCC2)o1	28%	-4%	u	19µM*	u	u
Cc1ccc2c(CN(C)Cc3ccccc3)cc(=O)oc2c1C	u	x	x	15µM*	10%	u
O=C(Nc1cccnc1)c1cc(F)c(F)cc1Cl	-4%	0%	0%	-1%	-3%	-9%
SMILES	NPC1 prom act	Luc counter	SMN2 splice up	FLuc counter	ELG1 genotox	Rab9 prom act
NNC(=O)c1ccc(OCC2CC(c3ccc(Cl)cc3)=NO2)cc1 (centres undefined)	16%	x	x	8.5µM*	u	-3%
c1ccc(-c2nnc(-c3ccco3)o2)cc1	3.2µM*	u	x	21µM*	2.1µM*	3.2µM*
CCCSc1nc2c(c(=O)[nH]1)C(c1ccc(O)c(OCC)c1)CC(=O)N2 (centres undefined)	x	x	x	-15%	x	x
O=C(Nc1ccc2c(c1)OCO2)c1ccc2nc[nH]c2c1	u	-7%	u	21µM*	16µM*	3.5µM*
O=C(CN1CCCC1)Nc1ccc(NC(=O)Nc2ccccc2Cl)cc1	16%	-3%	19%	21µM*	u	19%
CCOC(=O)c1c(-c2ccccc2)nc2ccc(C)cn12	3.5µM*	-5%	5%	9.5µM*	u	2.2µM*
Cc1ccccc1C(=O)O/N=C(\c1ccccc1)c1ccccn1	0%	-3%	20%	21µM*	-2%	0%
COc1cccc(Nc2nc3ccc(OC)cc3s2)c1	u	-3%	20µM*	4.3µM*	u	4.5µM*
COc1ccc(CNC(=O)c2ccc(N3CCOCC3)c([N+](=O)[O-])c2)cc1	-1%	0%	-14%	-4%	1%	5%
Cc1ccc(C(=O)Nc2cccc(-c3ccc(N4CCOCC4)nn3)c2)cc1C	u	x	x	2.1µM*	u	2.8µM*
COc1ccc(-c2cc(C(=O)N3CCN(c4ccccc4OC)CC3)c3cc(C(C)C)ccc3n2)cc1	x	x	x	-8%	x	x
CC(C)(C)c1csc(NNC(=O)c2ccc(Br)cc2)n1	14%	1%	-61%	u	9%	7%
COc1cccc(NC(=O)C(=O)NCCC2CCCCN2S(=O)(=O)c2ccccc2)c1 (centres undefined)	0%	x	x	24µM*	5%	13%
CCCn1c(C)nc2c(Nc3ccccc3)nc(C)nc21	x	-3%	-4%	x	x	x
CC(C)N(Cc1cc2ccccc2[nH]c1=O)C(=O)C1CCCCC1	1%	-2%	18%	2%	-2%	-2%
COc1ccc(N/C=C\C(=O)c2ccc(Br)cc2)cc1OC	u	-2%	u	u	15%	u
Clc1ccc(-c2nnc3sc(-c4ccc(Br)o4)nn23)c(Cl)c1	-3%	-1%	-3%	7%	1%	-6%
O=C(Nc1ccc(Cc2ccc(NC(=O)C3CC3)cc2)cc1)C1CC1	-5%	0%	-25%	0%	8%	-1%
CS(=O)(=O)c1ccc(C(=O)Nc2ccc(N3CCCCC3)cc2)c(Cl)c1	-4%	-2%	4%	-6%	15%	-3%
CCOc1ccccc1N(CC)C(=O)c1cc2c(=O)[nH]c3ccc(C)cc3c2s1	x	x	1%	1%	x	x
Cc1cc(C)cc(NC(=O)CSCc2cc(=O)c3cc(Cl)ccc3[nH]2)c1	x	x	x	-6%	x	x
COc1cc(NC(=O)c2ccccc2Cl)c(OC)cc1NC(=O)CN1CCCCC1	-1%	-2%	x	-7%	0%	-1%
O=C(CSc1nnc(-c2ccccc2)o1)N1CCCC1	u	x	x	u	30%	u
O=C1c2ccccc2C(=O)N1/N=C/c1ccc(O)c(O)c1O	-6%	x	x	17µM*	-7%	-5%
COc1ccc(OCC(=O)NC(Cc2c[nH]c3ccccc23)C(=O)O)cc1 (centres undefined)	x	x	-7%	-15%	x	x
O/C(=C\c1nc2ccccc2nc1/C=C(\O)c1ccccc1)c1ccccc1	3.2µM*	0%	u	1.1µM*	-7%	4.5µM*
CCC(=O)Nc1cccc(NC(=S)NC(=O)c2ccc(C)cc2)c1	2µM*	5%	10µM*	6.7µM*	u	1.6µM*
Cc1ccc2nc(-c3ccc(O)cc3)oc2c1	2.5µM*	x	x	0.95µM*	u	u
O=C(COC(=O)c1cccs1)c1ccc2ccccc2c1	u	-18%	-20%	1.7µM*	u	28%
